Laboratory results taken from PubChem BioAssay (NCATS).
Records with an inconclusive call do not appear. Calls of active or inactive are those of the source. The call rests on the fitted dose curve; in most records, active means well fitted inhibition curve with a large enough effect; inconclusive means small, poorly fitted or top-dose-only effect; inactive means flat fitted curve, though single readings scatter.

assay: Drug repurposing screens with cells derived from glioblastoma tumor samples (AID 1345199); settings: GBM patient neurospheres viability, ATP luminescence, 48 h; at 46 µM (top of the series); tumour line A; further: nearly all actives have a fitted effect of over 40% in size
Outline: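 Primary testing used CD133+ neurospheres from four GBM patients, seven concentrations, 48 h exposure and ATP-based viability; confirmation added three slower-growing patient lines.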
On the % scale 0 is the no-effect control and ±100 the full control effect.

For `Nc1nnnn1-c1ccccc1`, which activity, negative = cell killing is on record?
Its activity, negative = cell killing is -29.5% (inactive).

Which activity, negative = cell killing does the source give for `O=C(O)Cc1ccc(OCCNC[C@H](O)c2ccccc2)cc1` here?
The activity, negative = cell killing was -29.2% (inactive).

For `CO[C@@]1(NC(=O)CSC[C@@H](N)C(=O)O)C(=O)N2C(C(=O)O)=C(CSc3nnnn3C)CS[C@@H]21`, which activity, negative = cell killing is on record?
The activity, negative = cell killing was -20.1% (inactive).

For `CCOC(=O)OCC/C(SC(=O)OCC)=C(\C)N(C=O)Cc1cnc(C)nc1N`, which activity, negative = cell killing is on record?
The activity, negative = cell killing was -26% (inactive).

For `CCCc1c2oc(C(=O)O)cc(=O)c2cc2c(=O)cc(C(=O)O)n(CC)c12`, which activity, negative = cell killing is on record?
The activity, negative = cell killing was -11% (inactive).

Which activity, negative = cell killing does the source give for `C[C@H]1NCc2cc(-c3ccc4c(=O)c(C(=O)O)cn(C5CC5)c4c3OC(F)F)ccc21` here?
The activity, negative = cell killing was -27.3% (inactive).

Which activity, negative = cell killing does the source give for `CN1C(=O)CC(C)(c2ccccc2)C1=O` (stereo not given) here?
Its activity, negative = cell killing is -33.9% (inactive).

Which activity, negative = cell killing does the source give for `CC(=O)OCC(=O)[C@@]1(O)CCC2C3CCC4=CC(=O)CC[C@]4(C)C3[C@@H](O)C[C@@]21C` (stereo not given in full) here?
The activity, negative = cell killing was -11.4% (inactive).

Which activity, negative = cell killing does the source give for `CC(NN)c1ccccc1` (stereo not given) here?
Its activity, negative = cell killing is -23.7% (inactive).

Which activity, negative = cell killing does the source give for `CN1CCCN=C1/C=C/c1cccs1` here?
Its activity, negative = cell killing is -29.5% (inactive).

For `OCCc1ccccc1`, which activity, negative = cell killing is on record?
Its activity, negative = cell killing is -18.5% (inactive).

Which activity, negative = cell killing does the source give for `CC(=O)Nc1c(I)c(NC(C)=O)c(I)c(C(=O)O)c1I` here?
The activity, negative = cell killing was -18.7% (inactive).

For `CN(C)C(=O)CNC(=O)Cc1ccccc1`, which activity, negative = cell killing is on record?
Its activity, negative = cell killing is -22.3% (inactive).

For `CSc1ccc(/C=C2/C(C)=C(CC(=O)O)c3cc(F)ccc32)cc1`, which activity, negative = cell killing is on record?
Its activity, negative = cell killing is -24% (inactive).

Which activity, negative = cell killing does the source give for `O=C(O)CNC(=O)CNC(=O)CNC(=O)CSC(=O)c1ccccc1` here?
The activity, negative = cell killing was -23.1% (inactive).

For `Cc1ccccc1C(=O)N1CC/C(=N\OS(=O)(=O)O)c2ccc(Cl)cc21`, which activity, negative = cell killing is on record?
The activity, negative = cell killing was -14.2% (inactive).

Which activity, negative = cell killing does the source give for `OCCCc1ccccc1` here?
The activity, negative = cell killing was -22.3% (inactive).

For `O=C(CCCCC(=O)Nc1c(I)cc(I)c(C(=O)O)c1I)Nc1c(I)cc(I)c(C(=O)O)c1I`, which activity, negative = cell killing is on record?
The activity, negative = cell killing was -28.1% (inactive).

With `CCCC(=O)O[C@]1(C(=O)COC(=O)CC)CC[C@H]2[C@@H]3CCC4=CC(=O)CC[C@]4(C)[C@H]3[C@@H](O)C[C@@]21C` as the molecule, how does the activity, negative = cell killing read?
Its activity, negative = cell killing is -4.97% (inactive).

With `CCN1CCN(C(=O)N[C@@H](C(=O)N[C@@H]2C(=O)N3[C@@H]2SC(C)(C)[C@H]3C(=O)O)c2ccccc2)C(=O)C1=O` as the molecule, how does the activity, negative = cell killing read?
The activity, negative = cell killing was -24% (inactive).

With `O=C(O)c1ccccc1Nc1cc(Cl)ccc1C(=O)O` as the molecule, how does the activity, negative = cell killing read?
The activity, negative = cell killing was -27.3% (inactive).

same assay, conditions: GBM patient neurospheres viability, ATP luminescence, 48 h; at 46.1 µM (top of the series); tumour line C

Which activity, negative = cell killing does the source give for `Nc1nnnn1-c1ccccc1` here?
Its activity, negative = cell killing is 12.1% (inactive).

For `O=C(O)Cc1ccc(OCCNC[C@H](O)c2ccccc2)cc1`, which activity, negative = cell killing is on record?
The activity, negative = cell killing was 9.13% (inactive).

Which activity, negative = cell killing does the source give for `CO[C@@]1(NC(=O)CSC[C@@H](N)C(=O)O)C(=O)N2C(C(=O)O)=C(CSc3nnnn3C)CS[C@@H]21` here?
Its activity, negative = cell killing is -4.96% (inactive).

For `CCOC(=O)OCC/C(SC(=O)OCC)=C(\C)N(C=O)Cc1cnc(C)nc1N`, which activity, negative = cell killing is on record?
Its activity, negative = cell killing is -10.1% (inactive).

For `CCCc1c2oc(C(=O)O)cc(=O)c2cc2c(=O)cc(C(=O)O)n(CC)c12`, which activity, negative = cell killing is on record?
Its activity, negative = cell killing is -12.7% (inactive).

Which activity, negative = cell killing does the source give for `C[C@H]1NCc2cc(-c3ccc4c(=O)c(C(=O)O)cn(C5CC5)c4c3OC(F)F)ccc21` here?
The activity, negative = cell killing was -18% (inactive).

For `CN1C(=O)CC(C)(c2ccccc2)C1=O` (stereo not given), which activity, negative = cell killing is on record?
The activity, negative = cell killing was -2.82% (inactive).

With `CC(=O)OCC(=O)[C@@]1(O)CCC2C3CCC4=CC(=O)CC[C@]4(C)C3[C@@H](O)C[C@@]21C` (stereo not given in full) as the molecule, how does the activity, negative = cell killing read?
Its activity, negative = cell killing is 20.9% (inactive).

For `CC(NN)c1ccccc1` (stereo not given), which activity, negative = cell killing is on record?
Its activity, negative = cell killing is -0.872% (inactive).

With `CN1CCCN=C1/C=C/c1cccs1` as the molecule, how does the activity, negative = cell killing read?
The activity, negative = cell killing was 6.9% (inactive).

Which activity, negative = cell killing does the source give for `OCCc1ccccc1` here?
The activity, negative = cell killing was 13.1% (inactive).

For `CN=C(N)NC(=O)Nc1c(C)cccc1C`, which activity, negative = cell killing is on record?
The activity, negative = cell killing was 0.539% (inactive).

Which activity, negative = cell killing does the source give for `CC(=O)Nc1c(I)c(NC(C)=O)c(I)c(C(=O)O)c1I` here?
The activity, negative = cell killing was -9.62% (inactive).

Which activity, negative = cell killing does the source give for `CN(C)C(=O)CNC(=O)Cc1ccccc1` here?
The activity, negative = cell killing was 4.09% (inactive).

With `CN1CCCN(C(c2ccccc2)c2ccc(Cl)cc2)CC1` (stereo not given) as the molecule, how does the activity, negative = cell killing read?
The activity, negative = cell killing was -12.3% (inactive).

With `Cc1cccc(C)c1NC(=O)c1cc(S(N)(=O)=O)c(Cl)cc1O` as the molecule, how does the activity, negative = cell killing read?
Its activity, negative = cell killing is -16.5% (inactive).

Which activity, negative = cell killing does the source give for `Cc1ccc(/C=N/n2c(-c3ccccc3)csc2=S)cc1` here?
Its activity, negative = cell killing is -16.1% (inactive).

For `CSc1ccc(/C=C2/C(C)=C(CC(=O)O)c3cc(F)ccc32)cc1`, which activity, negative = cell killing is on record?
Its activity, negative = cell killing is -7.45% (inactive).

For `CN(C(=O)C(Cl)Cl)c1ccc(OC(=O)c2ccco2)cc1`, which activity, negative = cell killing is on record?
Its activity, negative = cell killing is -29.6% (inactive).

With `O=C(O)c1[nH]n(-c2ccc(S(=O)(=O)O)cc2)c(=O)c1N=Nc1ccc(S(=O)(=O)O)cc1` as the molecule, how does the activity, negative = cell killing read?
The activity, negative = cell killing was -16.3% (inactive).

Which activity, negative = cell killing does the source give for `O=C(O)CNC(=O)CNC(=O)CNC(=O)CSC(=O)c1ccccc1` here?
Its activity, negative = cell killing is -10.1% (inactive).

With `Cc1ccccc1C(=O)N1CC/C(=N\OS(=O)(=O)O)c2ccc(Cl)cc21` as the molecule, how does the activity, negative = cell killing read?
The activity, negative = cell killing was 2.94% (inactive).

Which activity, negative = cell killing does the source give for `OCCCc1ccccc1` here?
The activity, negative = cell killing was 2.38% (inactive).

For `O=C(CCCCC(=O)Nc1c(I)cc(I)c(C(=O)O)c1I)Nc1c(I)cc(I)c(C(=O)O)c1I`, which activity, negative = cell killing is on record?
Its activity, negative = cell killing is 4.23% (inactive).

Which activity, negative = cell killing does the source give for `OC(CCCN1CCCCC1)(c1ccccc1)c1ccccc1` here?
The activity, negative = cell killing was -3.12% (inactive).

With `CCCC(=O)O[C@]1(C(=O)COC(=O)CC)CC[C@H]2[C@@H]3CCC4=CC(=O)CC[C@]4(C)[C@H]3[C@@H](O)C[C@@]21C` as the molecule, how does the activity, negative = cell killing read?
Its activity, negative = cell killing is 15.1% (inactive).

With `CCN1CCN(C(=O)N[C@@H](C(=O)N[C@@H]2C(=O)N3[C@@H]2SC(C)(C)[C@H]3C(=O)O)c2ccccc2)C(=O)C1=O` as the molecule, how does the activity, negative = cell killing read?
Its activity, negative = cell killing is 3.83% (inactive).

With `O=C(O)c1ccccc1Nc1cc(Cl)ccc1C(=O)O` as the molecule, how does the activity, negative = cell killing read?
The activity, negative = cell killing was 1.8% (inactive).

For `CCO[C@H](Cc1ccc(OCCc2ccc(OS(C)(=O)=O)cc2)cc1)C(=O)O`, which activity, negative = cell killing is on record?
Its activity, negative = cell killing is -26% (inactive).
